Test [1] deals with Glucocorticoid receptor (Homo sapiens) (UniProt P04150). The experiment in a line: GR-GFP Redistribution (AID 450). Note: potency is the fitted concentration of half-maximal effect.
Test [2] shares this target. As to the kind of experiment: GR-EFC Redistribution (AID 451; calls by dose curve; note: potency is the fitted concentration of half-maximal effect). The note with it: CHO-K1 GR-EFC translocation, beta-gal luminescence, 2 h. The essentials:
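CHO-K1 cells stably expressing nuclear-localized β-gal enzyme acceptor and GR fused C-terminally to the enzyme donor fragment; ligand-driven nuclear translocation restores β-gal by complementation. Compounds titrated up to 46 uM final, 2 h at 37 °C; luminescence read.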

Test [3] concerns the target Mitogen-activated protein kinase 10 (Mus musculus) (UniProt Q61831). The experiment in a line: JNK3 AlphaScreen Assay (AID 530; active = well fitted curve in either direction with a large enough effect, not every such curve was filed as active;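 note: kinase came from lysate of stimulated human HepG2 cells; signal reports phosphorylation of biotinylated GST-cJun 1-79 at Ser73 with 10 µM ATP; series mostly up to about 57 µM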). Put shortly:
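Phosphorylation of biotinylated GST-cJun(1-79) at Ser73 is measured by AlphaScreen proximity luminescence. Enzyme is JNK3 in HepG2 lysates activated with interleukin-1beta and tumor necrosis factor alpha; ATP is 10 uM final.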
(In general: In Alpha technology, singlet oxygen from a donor bead excites a nearby acceptor bead.)

Test [4] concerns the target 3',5'-cyclic-AMP phosphodiesterase 4B (Homo sapiens) (UniProt Q07343). As to the kind of experiment: qHTS Assay for Inhibitors of PDE-IV (AID 607; active = well fitted activation curve with a large enough effect in the main read-out, with a control signal flat, not every such curve was filed as active). Put shortly:
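The readout is membrane depolarisation from a cAMP-sensing CNG channel, detected with a potential dye at ex 535/em 590. Cells were HEK293-derived (endogenous PDE-IV) at 1000 cells/well, titrated up to 22.9 uM final.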
On the technique in general: qHTS replaces the single test concentration by a dilution series.

For test [5], the target named is Cytochrome P450 2D6 (Homo sapiens) (UniProt P10635). The experiment in a line: qHTS Assay for Inhibitors and Substrates of Cytochrome P450 2D6 (AID 891; active = well fitted inhibition curve with a large enough effect;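 note: luciferin methyl ether substrate demethylated by CYP2D6 with NADPH regeneration; nearly all actives have a fitted effect of over 60% in size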). Put shortly: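 Luminescent read-out of luciferin formed by 5 nM human CYP2D6 demethylating 30 uM Luciferin-ME EGE (Km level) over 60 min at room temperature after NADPH regeneration addition. Data normalized to full inhibition by 1.43 uM quinidine.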
Sequence of Cytochrome P450 2D6 (Homo sapiens) (P10635 whole entry, looked up): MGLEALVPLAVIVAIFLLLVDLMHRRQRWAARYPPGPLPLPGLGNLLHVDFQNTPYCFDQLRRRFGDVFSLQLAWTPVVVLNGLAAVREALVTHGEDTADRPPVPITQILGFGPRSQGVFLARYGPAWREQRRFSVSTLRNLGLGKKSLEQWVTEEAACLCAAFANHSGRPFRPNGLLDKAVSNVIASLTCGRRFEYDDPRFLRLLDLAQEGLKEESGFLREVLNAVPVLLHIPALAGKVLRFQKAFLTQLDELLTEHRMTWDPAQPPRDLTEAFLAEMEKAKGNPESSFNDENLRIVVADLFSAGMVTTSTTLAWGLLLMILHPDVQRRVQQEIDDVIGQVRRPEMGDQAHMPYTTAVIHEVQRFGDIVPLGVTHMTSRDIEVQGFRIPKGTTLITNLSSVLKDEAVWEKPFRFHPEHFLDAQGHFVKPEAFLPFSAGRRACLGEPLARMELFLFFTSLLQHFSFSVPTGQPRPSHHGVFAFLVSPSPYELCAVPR

For test [6], the target named is Cytochrome P450 2C19 (Homo sapiens) (UniProt P33261). The experiment in a line: qHTS Assay for Inhibitors and Substrates of Cytochrome P450 2C19 (AID 899; active = well fitted inhibition curve with a large enough effect; note: nearly all actives have a fitted effect of over 60% in size; note: potency is the fitted concentration of half-maximal effect). The essentials: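 In 50mM KPO4, the reaction held 5nM enzyme and KM-level (10uM) Luciferin-H EGE; it ran 60 min at 37C after NADPH regeneration and a 10 min compound preincubation. Luminescence values were scaled to 57uM ketoconazole as complete inhibition.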
Sequence of Cytochrome P450 2C19 (Homo sapiens) (P33261 whole entry, looked up): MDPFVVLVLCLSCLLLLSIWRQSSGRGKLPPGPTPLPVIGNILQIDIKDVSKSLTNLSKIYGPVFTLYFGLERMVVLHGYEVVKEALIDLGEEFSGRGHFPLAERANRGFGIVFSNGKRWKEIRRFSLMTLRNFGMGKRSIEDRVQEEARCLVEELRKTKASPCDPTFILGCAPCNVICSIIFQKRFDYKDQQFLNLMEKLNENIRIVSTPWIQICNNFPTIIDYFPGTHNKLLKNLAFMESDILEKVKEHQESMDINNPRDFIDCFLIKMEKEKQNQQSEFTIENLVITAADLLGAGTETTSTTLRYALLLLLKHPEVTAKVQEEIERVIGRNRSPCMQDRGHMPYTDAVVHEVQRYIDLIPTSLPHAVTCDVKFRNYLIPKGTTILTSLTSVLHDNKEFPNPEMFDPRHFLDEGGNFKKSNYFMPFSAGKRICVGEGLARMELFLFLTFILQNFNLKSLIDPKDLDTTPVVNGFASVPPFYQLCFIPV

Test [7] addresses Cytochrome P450 2C9 (Homo sapiens) (UniProt P11712). As to the kind of experiment: qHTS Assay for Inhibitors and Substrates of Cytochrome P450 2C9 (AID 883; active = well fitted inhibition curve with a large enough effect; note: nearly all actives have a fitted effect of over 60% in size). Put shortly: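 CYP2C9 deoxyluciferin hydroxylation, 37C, 60 min with NADPH regeneration; 10nM enzyme, 100uM Luciferin-H (KM). Glo detection reagent stopped reaction; luminescence normalized to sulphaphenazole (57uM) full inhibition.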

Test [8] is described as follows: qHTS Assay for Identification of Small Molecule Agonists for Hypoxia Response Element Signaling Pathway (AID 914; active = well fitted activation curve with a large enough effect in the signal ratio, with a control signal flat, not every such curve was filed as active; the % refers to the signal ratio; note: potency is the fitted concentration of half-maximal effect). The note with it: ME-180 (cervical carcinoma) HRE-bla reporter, beta-lactamase ratio, CoCl2, 17 h; activation: hits give high values. The essentials: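 qHTS titration; ME-180 HRE-bla cells; EC50 CoCl2 co-treatment, 17 h at 37 degrees Celsius; CCF4 dye, ex 405nm, em 460nm and 530nm; %Activity from ratio; AC50.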

Values without a mark were called inactive. Inconclusive results are not listed. Active and inactive are the calls of the source.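 Rule for the calls, unless noted: active = compounds whose dose series gives a full or clear partial fitted curve of increased nuclear translocation; inconclusive = weak partial curve or effect only at the top dose; inactive = no dose-dependent translocation response.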 Some results are limits rather than exact numbers.

Sequence of Glucocorticoid receptor (Homo sapiens) (P04150 whole entry, looked up): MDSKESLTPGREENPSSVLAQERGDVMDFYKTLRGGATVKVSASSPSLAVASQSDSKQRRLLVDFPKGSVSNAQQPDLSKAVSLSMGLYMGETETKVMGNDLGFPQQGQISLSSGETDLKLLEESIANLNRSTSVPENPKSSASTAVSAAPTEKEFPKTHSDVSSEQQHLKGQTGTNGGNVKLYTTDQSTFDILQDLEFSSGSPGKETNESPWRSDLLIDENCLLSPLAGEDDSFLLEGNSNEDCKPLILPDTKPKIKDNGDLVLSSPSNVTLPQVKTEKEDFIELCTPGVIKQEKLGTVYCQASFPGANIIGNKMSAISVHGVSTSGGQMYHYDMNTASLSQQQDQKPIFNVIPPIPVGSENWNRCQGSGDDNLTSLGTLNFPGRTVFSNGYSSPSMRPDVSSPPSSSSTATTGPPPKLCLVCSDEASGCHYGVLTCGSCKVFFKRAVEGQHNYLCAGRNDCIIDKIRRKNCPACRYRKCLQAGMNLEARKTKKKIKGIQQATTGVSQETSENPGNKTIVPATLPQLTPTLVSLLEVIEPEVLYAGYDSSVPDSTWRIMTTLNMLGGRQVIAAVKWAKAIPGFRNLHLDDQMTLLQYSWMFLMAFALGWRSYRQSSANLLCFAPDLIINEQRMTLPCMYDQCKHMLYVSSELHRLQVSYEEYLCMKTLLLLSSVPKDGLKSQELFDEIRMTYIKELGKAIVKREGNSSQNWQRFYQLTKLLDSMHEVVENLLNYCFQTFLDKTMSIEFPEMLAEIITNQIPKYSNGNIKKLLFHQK
Sequence of 3',5'-cyclic-AMP phosphodiesterase 4B (Homo sapiens) (Q07343 whole entry, looked up): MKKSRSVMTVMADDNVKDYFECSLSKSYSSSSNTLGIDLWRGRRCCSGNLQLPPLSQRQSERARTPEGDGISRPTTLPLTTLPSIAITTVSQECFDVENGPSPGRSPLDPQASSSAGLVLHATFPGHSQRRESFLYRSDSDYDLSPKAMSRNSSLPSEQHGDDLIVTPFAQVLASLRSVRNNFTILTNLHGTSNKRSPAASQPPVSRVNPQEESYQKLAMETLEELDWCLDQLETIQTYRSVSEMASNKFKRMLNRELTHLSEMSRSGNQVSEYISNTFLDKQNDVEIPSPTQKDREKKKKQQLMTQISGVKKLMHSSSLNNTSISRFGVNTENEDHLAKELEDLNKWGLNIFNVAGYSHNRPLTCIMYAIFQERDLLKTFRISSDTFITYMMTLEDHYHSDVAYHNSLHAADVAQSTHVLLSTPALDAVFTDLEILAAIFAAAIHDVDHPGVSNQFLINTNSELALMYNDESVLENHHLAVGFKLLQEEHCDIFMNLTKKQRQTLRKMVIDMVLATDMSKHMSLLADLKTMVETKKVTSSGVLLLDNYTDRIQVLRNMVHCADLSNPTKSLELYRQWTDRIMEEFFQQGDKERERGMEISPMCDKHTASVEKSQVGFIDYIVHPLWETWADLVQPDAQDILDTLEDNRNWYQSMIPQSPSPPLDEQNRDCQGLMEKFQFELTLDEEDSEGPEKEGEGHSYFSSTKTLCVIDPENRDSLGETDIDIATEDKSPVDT
Sequence of Cytochrome P450 2C9 (Homo sapiens) (P11712 whole entry, looked up): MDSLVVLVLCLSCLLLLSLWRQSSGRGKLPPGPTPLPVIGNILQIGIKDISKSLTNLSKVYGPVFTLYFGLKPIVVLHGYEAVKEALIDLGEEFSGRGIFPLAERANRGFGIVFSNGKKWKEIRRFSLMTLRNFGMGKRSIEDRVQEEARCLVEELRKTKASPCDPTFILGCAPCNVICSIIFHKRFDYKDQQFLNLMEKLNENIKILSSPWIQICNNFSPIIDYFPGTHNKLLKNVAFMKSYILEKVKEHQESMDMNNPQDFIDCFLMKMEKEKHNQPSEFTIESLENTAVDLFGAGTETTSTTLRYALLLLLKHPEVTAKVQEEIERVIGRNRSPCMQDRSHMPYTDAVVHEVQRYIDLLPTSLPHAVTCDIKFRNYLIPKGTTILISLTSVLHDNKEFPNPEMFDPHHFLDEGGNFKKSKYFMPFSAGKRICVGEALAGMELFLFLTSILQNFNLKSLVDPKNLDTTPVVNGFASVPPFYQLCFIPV

On to `CC1=CC(=O)C2=C(C)CC[C@@H]3[C@H](OC(=O)[C@H]3C)[C@H]12`, for which the Potency in test [1] and in test [2] was over 46 µM in each case. For the same compound, the Potency entry in test [3] and in test [4] was “inactive” in each case.

Take `C[C@H]1[C@H](C)CC[C@@]2(C(=O)O)CC[C@]3(C)C(=CC[C@@H]4[C@@]5(C)CC[C@H](O)C(C)(C)[C@@H]5CC[C@@]43C)[C@@H]12`: the Potency in test [1] and in test [2] was over 46 µM in each case. Besides, the Potency entry in test [3] and in test [4] was “inactive” each time.

As to `C=C[C@@](C)(O)CC[C@H]1[C@]2(C)CCCC(C)(C)[C@H]2CC[C@]1(C)O`, the Potency in test [1] is over 46 µM; in test [2], over 46 µM; in test [6], 2 µM (active). Besides, the Potency result in test [3] and in test [5] was “inactive” each time.

As to `C[C@@H]1O[C@@H](OC[C@@H]2O[C@@H](Oc3c(-c4ccc(O)c(O)c4)oc4cc(O)cc(O)c4c3=O)[C@H](O)[C@H](O)[C@@H]2O)[C@H](O)[C@H](O)[C@@H]1O`, the Potency in test [1] and in test [2] was over 46 µM in each case. Besides, the Potency entry in test [3], in test [4], in test [7], in test [5] and in test [6] was “inactive” throughout.

In the case of `COc1ccc(C(=O)[C@H]2[C@H]3[C@@H](C(=O)[C@@H]4OC[C@H]3O4)[C@H]3C=Cc4ccccc4N32)c(OC)c1`, the Potency in test [1] and in test [2] was over 46 µM throughout. Besides, the Potency result in test [3], in test [4] and in test [5] was “inactive” in each case.

On to `OC1(c2cccc(C(F)(F)F)c2)CCN(c2ncnc3c2[nH]c2ccccc23)CC1`, for which the Potency in test [1] is over 20.6 µM.

For the compound `CC1(C)Cc2c(C#N)c(NCc3ccco3)nc(-c3ccco3)c2CO1`, the Potency was over 20.6 µM in test [1] and 2 µM (active) in test [8].

In the case of `C=C1C[C@@]23C[C@]1(O)CC[C@@H]2[C@]12C=C[C@@H](O)[C@@](C)(C(=O)O1)[C@@H]2[C@@H]3C(=O)O`, the Potency in test [1] and in test [2] was over 46 µM each time. Further, the Potency entry in test [3] was “inactive”.

Values taken from PubChem BioAssay (NCATS).
